Screening data from PubChem BioAssay.
14-3-3 PPI – modulators of 14-3-3 gamma protein binding, primary screen, biochemical, fluorescence polarization; 14-3-3 protein gamma (Homo sapiens), P61981; inhibition, % at 40 µM; AID 422, 2006; hit rate 0.19% among 160,000; FP, 14-3-3gamma / TMR-pS259-Raf peptide binding; in the data active = inhibition above about 30%
Target sequence (P61981 whole entry, looked up): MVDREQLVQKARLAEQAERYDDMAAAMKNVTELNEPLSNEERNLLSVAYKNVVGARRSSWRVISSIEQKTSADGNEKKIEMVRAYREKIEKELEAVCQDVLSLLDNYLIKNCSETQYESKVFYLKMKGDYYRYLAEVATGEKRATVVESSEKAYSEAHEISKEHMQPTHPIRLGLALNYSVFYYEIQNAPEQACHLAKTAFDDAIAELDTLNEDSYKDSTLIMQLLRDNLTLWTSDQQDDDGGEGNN
Each line names hits and unclear results; the compound was inactive in the other large screens; ! = not active in a repeat. Shown is part of a subset that was picked to be rich in hits.

Cc1cc(NC(=O)c2ccco2)ccc1NC(=O)c1ccccc1	none
CCCCC1(C(=O)OCC)CC(CN2CCOCC2)OC1=O (centres undefined)	14-3-3 PPI 54.2
Cc1c(C(=O)NCc2cccs2)oc2ccc(S(=O)(=O)N3CCOCC3)cc12	none
Cc1ccc(C(=O)NCCNC(=O)c2ccc(C)cc2)cc1	none
CC(C)(C)c1ccc(C(=O)N2CCCCC(S(=O)(=O)c3ccccc3)C2=O)cc1 (centres undefined)	none
O=C1c2cccc3cccc(c23)C(=O)N1c1ccccc1	none
COc1ccc(C)cc1NC(=O)c1cc2c(=O)oc3ccccc3c2s1	none
COC(=O)c1cc(C(=O)N2CCN(c3ccc([N+](=O)[O-])cc3)CC2)cc([N+](=O)[O-])c1	none
CC(=O)Oc1c(C)cc(O)c2ccccc12	none
CCCCC(=O)Nc1c2c(nn1-c1ccc(C)cc1C)CS(=O)(=O)C2	none
CNS(=O)(=O)c1cc(-c2nnc(Nc3ccc(C)cc3)c3ccccc23)ccc1C	none
COC(=O)C1=CN(C)C=C(C(=O)OC)C1c1ccc(C)c([N+](=O)[O-])c1	none
CC1CCCN(c2cc(NCCCC(=O)O)c3c4c(onc24)-c2ccccc2C3=O)C1 (centres undefined)	14-3-3 PPI 51
CCCCOc1ccc(C2C(C(=O)OCC(C)C)=C(C)N=C3SCCC(=O)N32)cc1 (centres undefined)	none
COc1ccc(/C(O)=C2\C(=O)C(=O)N(CCCn3ccnc3)C2c2ccccc2F)cc1 (centres undefined)	14-3-3 PPI 37
COc1ccc2oc(=O)c(C(=O)NCc3ccccc3)cc2c1	none
Cc1nnc(C)n1N1C(=O)c2cccc3cccc(c23)C1=O	none
CCCCOC(=O)N1CCOCCOCCN(C(=O)OCCCC)CCOCCOCC1	none
O=C(O)c1ccccc1C1=Nc2ccc(O)cc2Oc2cc(O)ccc21	14-3-3 PPI 123
Cc1ccc2cc3cc(C(=O)NC4CCCC4)oc3nc2c1	none
O=C(NCc1cccnc1)c1cc(S(=O)(=O)N2CCOCC2)ccc1F	none
Cc1ccc2cc3cc(C(=O)N4CCN(c5ccc(F)cc5)CC4)oc3nc2c1	14-3-3 PPI 67.0
O=C(O)c1cc(N2C(=O)c3ccc([N+](=O)[O-])c4c([N+](=O)[O-])ccc(c34)C2=O)ccc1O	none
CCOc1cc(C2C3=C(CCCC3=O)N(CC)C3=C2C(=O)CCC3)cc(Br)c1O	14-3-3 PPI 41
COc1ccc(N=c2scc(-c3ccccc3)n2CC(C)C)cc1	none
COc1ccc(C=Nc2ccccc2)cc1	none
Cc1ccc2cc3cc(C(=O)N4CCN(c5ccc([N+](=O)[O-])cc5)CC4)oc3nc2c1	none
CC1=C(C(=O)OC2CCCC2)C(c2ccccc2)C2=C(CC(c3ccccc3)CC2=O)N1 (centres undefined)	none
Cc1cc(C)c(C)c(C(=O)COC(=O)CNC(=O)C2CCCCC2)c1C	none
COc1ccccc1-n1c(=O)c2c(n3c(=S)[nH]nc13)-c1ccccc1CC21CCCCC1	none
O=C(Nc1cc(N=Cc2cc(Cl)ccc2O)ccc1Cl)c1ccccc1	none
C1=C(c2ccc(-c3ccccc3)cc2)Nc2ncnn2C1c1cccs1 (centres undefined)	none
CCOC(=O)c1c(NC(C)=O)sc(C(=O)NC2CCCCC2)c1C	none
CC(C)c1ccc(NC(=O)C2C3C=CC4(O3)C2C(=O)N(Cc2ccc(Cl)cc2)C4C(=O)NC2CCCCC2)cc1 (centres undefined)	none
O=C(O)c1cc(-c2ccco2)[nH]n1	none
CCc1ccccc1N(CC)C(=O)c1cc2cc3ccc(OC)cc3nc2o1	14-3-3 PPI 177
CCC1=NNc2cccc3c(OC)ccc1c23	14-3-3 PPI 142
O=C1c2ccc([N+](=O)[O-])c3c([N+](=O)[O-])ccc(c23)C(=O)N1c1ccc(O)cc1	14-3-3 PPI 43
Cc1c(Cl)c(C)c([N+](=O)[O-])c(O)c1C=Nc1ccc(C(=O)O)cc1	14-3-3 PPI 45
COc1ccc2c(c1)C1(Nc3ccccc3C(=O)N1Cc1ccccc1)C(=O)N2 (centres undefined)	none
O=C(Nc1ccccc1Cl)c1ccc(F)c(S(=O)(=O)N2CCCc3ccccc32)c1	14-3-3 PPI 31
Cc1ccc(-n2c(=O)c3ccccc3n(Cc3cccc(C)c3)c2=O)cc1	none
COC(=O)C1=C(C(=O)OC)SC2(S1)C(C(=O)OC)=C(C(=O)OC)SC1=C2c2ccccc2N(C(C)=O)C1(C)C	none
Cc1ccc(Oc2ccc(N3C(=O)C4C5C=CC(C6CC56)C4C3=O)cc2)cc1 (centres undefined)	none
Cc1ccc2c(c1)C1NC(=S)N(CCc3ccccc3)C(C)(O2)C1C(=O)N(C)C (centres undefined)	none
Cc1ccc2cc3cc(C(=O)N4CC(C)CC(C)C4)oc3nc2c1 (centres undefined)	none
CC(C)Cc1nc2sc3c(N4CCCCC4)ncnc3c2c2c1COC(C)(C)C2	none
Cc1cc(=O)oc(C)c1C(=O)NCc1ccccc1Cl	none
COc1ccc(C2/C(=C(\O)c3ccccc3)C(=O)C(=O)N2CCN(C)C)c(OC)c1 (centres undefined)	none
CCOC(=O)c1cc2c(=O)n3ccccc3nc2n(C)c1=NC(=O)c1cccc(Br)c1	none
O=C1Nc2cc(C(=O)N3CCOCC3)ccc2SC1N1CCOCC1 (centres undefined)	14-3-3 PPI 38!
Cc1cccn2cc(-c3cccc(NC(=O)c4cc5ccccc5oc4=O)c3)nc12	none
Cn1c(=O)c2cc(S(=O)(=O)N3CC(=O)N(CCc4ccccc4)C(=O)C3)ccc2n(C)c1=O	none
COc1ccc2oc(=O)c(C(=O)C[n+]3ccc(N(C)C)cc3)cc2c1	14-3-3 PPI 41
Cn1ccnc1SCC(=O)c1ccc(Cl)cc1	none
CCOc1ccc(N2C(=O)C3C(c4ccccc4)C=CC(c4ccccc4)C3C2=O)cc1 (centres undefined)	none
CC(=O)[C@]1(O)Cc2c(O)c3c(c(O)c2[C@@H](O[C@H]2C[C@H](N)[C@H](O)[C@H](C)O2)C1)C(=O)c1ccccc1C3=O	14-3-3 PPI 117
OC(CCl)Cn1c2ccccc2c2ccccc21 (centres undefined)	none
O=C1c2ccccc2-c2c(Nc3ccccc3)c(=O)[nH]c3cccc1c23	14-3-3 PPI 92
CCCSc1nnc2c(n1)OC(CC)Nc1ccccc1-2 (centres undefined)	none
O=C(NCc1cccs1)c1cc(S(=O)(=O)N2CCOCC2)ccc1F	none
COc1ccc(N=Cc2cc(Br)ccc2O)c(OC)c1	none
O=C(O)c1cccnc1SC1CC(=O)N(c2ccc(N3CCOCC3)cc2)C1=O (centres undefined)	14-3-3 PPI 30
CCOC(=O)c1cnc2c(C)c(Cl)ccc2c1N(C)Cc1ccccc1	none
C=CCc1c(C)nc2nc(SCC(=O)Nc3cc(C(F)(F)F)ccc3Cl)nn2c1C	none
CN1CCN(C(=O)c2ccc3c(c2)NC(=O)C(N2CCOCC2)S3)CC1 (centres undefined)	none
CC(=O)Nc1ccc(Nc2ccccc2)c2c1C(=O)c1ccccc1C2=O	none
Cc1ccc(S(=O)(=O)N2CCN(c3ccc([N+](=O)[O-])c(NCCOc4ccc(Cl)cc4)c3)CC2)cc1	none
COc1ccc(C=Nc2ccc3nc(-c4ccccc4)[nH]c3c2)cc1OC	none
CN(C)CCNC(=O)c1cn(C2CCCCC2)c(=O)c2c1c1ccccc1n2C	none
CC1CC(C)CN(c2cc(NCCCC(=O)O)c3c4c(onc24)-c2ccccc2C3=O)C1 (centres undefined)	none
O=C1CC(c2ccc([N+](=O)[O-])cc2)c2cc3c(cc2N1)CCC3 (centres undefined)	none
COc1ccc(-n2c(=S)[nH]c3cc(C(=O)Nc4ccc(F)cc4)ccc3c2=O)cc1	none
C#CCn1c2ccccc2c2ccccc21	14-3-3 PPI 57.8
Cc1c(C(=O)NCc2ccccc2)oc2ccc(S(=O)(=O)N3CCC(C)CC3)cc12	none
Fc1ccc(N2CCN(c3nc(-c4cccs4)cc(C(F)(F)F)n3)CC2)cc1	none
CCc1cccc(NC(=O)c2cc3cc4ccc(OC)cc4nc3o2)c1	none
CN(C)c1ccc(C2C3=C(CC(C)(C)CC3=O)OC3=C2C(=O)CC(C)(C)C3)cc1Br	none
COc1cccc2cc(C(=O)C[n+]3ccc(N(C)C)cc3)c(=O)oc12	none
COC(=O)c1ccc2c(c1)SC1=C(CCCC1=O)N2	14-3-3 PPI 33.4
COc1cc(C=Nc2ccc(N(C)C(C)=O)cc2)ccc1OC(C)=O	none
Oc1ccc2ccccc2c1C=Nc1nc2c(s1)CCCC2	14-3-3 PPI 36.1
C=CCSc1nnc2c(n1)OC(c1cc(OC)ccc1Br)Nc1ccccc1-2 (centres undefined)	none
COc1ccc(-c2n[nH]c3c2C(c2cccc([N+](=O)[O-])c2)N(c2ccc(Br)cc2)C3=O)cc1 (centres undefined)	none
CCCc1ccc(O)c(N=Cc2cc(Br)cc(OCC)c2O)c1	none
N#Cc1cc(-c2ccccc2C(F)(F)F)no1	none
Cc1c(C(=O)N2CCCCCC2)sc2ncn(Cc3ccccc3F)c(=O)c12	none
